The full data set covers some 7,900 targets. This sample favours those with a hit. About 0.6% of all pairs of compound and target were hits. Unmarked numbers belong to inactive results.
Assays:
Assay in all cases: log2 fold change, soluble protein after heating vs DMSO (PISA); higher = thermal stabilisation; K562 cells, 10 uM, 30 min; active = over 0.2 and 3.5 SD of the protein, either way, in both replicates (recomputed)
erlotinib = compound: C#Cc1cccc(Nc2ncnc3cc(OCCOC)c(OCCOC)cc23)c1 [erlotinib]
Summary of the method: (§1)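 Values are thermal stability changes relative to control samples and are taken from duplicates. They are stated as log2 fold changes. Before quantification by TMTpro 16plex LC-MS/MS with equalised channel sums, K562 cells at 2×10^6 cells/mL were treated with 10 μM compound for 30 min, heated in aliquots for 3 min across 48°C-58°C, pooled, extracted in PBS with 0.5% NP-40 at 4°C, and centrifuged at 21,000xg for 90 min to give the soluble supernatant.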

[1] = compound: C/C(=N\NC(=O)C1=CC(=CC=C1)S(=O)(=O)N2CCOCC2)/C3=C(C=CC(=C3)Cl)O
Summary of the method: as §1

[2] = compound: C1=CC(=C(C=C1Cl)C2=NC3=NC=CN=C3C(=N2)NC4=CC=NC=C4)F
Summary of the method: as §1

[3] = compound: C1=CC(=CC=C1C2=NC3=C(N2)C=C(C=C3)C(=O)N)OC4=CC=C(C=C4)Cl
Summary of the method: as §1

[4] = compound: C1=CC2=C(C=CC(=C2)/C=C\3/C(=O)NC(=NCC4=CC=CS4)S3)N=C1
Summary of the method: as §1

[5] = compound: C1=CC2=NC=CN=C2C=C1/C=C/3\C(=O)NC(=O)S3
Summary of the method: as §1

[6] = compound: C1=CC=C(C=C1)C2=NC(=C(N2)C3=CC=NC=C3)C4=CC(=C(C=C4)Cl)O
Summary of the method: as §1

[7] = compound: C1=CC=C2C(=C1)C3=NNC4=CC=CC(=C43)C2=O
Summary of the method: as §1

[8] = compound: C1CCN(C1)C(=O)NC2=CC=CC(=C2)NC3=NC=C(C(=N3)NCCC4=CN=CN4)Br
Summary of the method: as §1

[9] = compound: C1CN(CCC1(CC2=CC=C(C=C2)Cl)N)C3=NC=NC4=C3C=CN4
Summary of the method: as §1

IRAK-1-4 Inhibitor I = compound: C1COCCN1CCN2C3=CC=CC=C3N=C2NC(=O)C4=CC(=CC=C4)[N+](=O)[O-] [IRAK-1-4 Inhibitor I]
Summary of the method: as §1

ibrutinib = compound: C=CC(=O)N1CCC[C@@H](n2nc(-c3ccc(Oc4ccccc4)cc3)c3c(N)ncnc32)C1 [ibrutinib]
Summary of the method: as §1

[10] = compound: CC(=O)c1cnc2ccc(-c3cc(Cl)c(O)c(Cl)c3)nc2c1N[C@H]1CC[C@H](CN(C)C)CC1
Summary of the method: as §1

ralimetinib = compound: CC(C)(C)Cn1c(N)nc2ccc(-c3[nH]c(C(C)(C)C)nc3-c3ccc(F)cc3)nc21 [ralimetinib]
Summary of the method: as §1

[11] = compound: CC(C)(O)CC(=O)NCCn1ccc2ncnc(Nc3ccc(Oc4cccc(C(F)(F)F)c4)c(Cl)c3)c21
Summary of the method: as §1

[12] = compound: CC(C)C1=C2N=C(C=C(N2N=C1)NCC3=CC=CC=C3)NCCCCCCN
Summary of the method: as §1

[13] = compound: CC(C)C[C@@H](C=O)NC(=O)[C@H](CC(C)C)NC(=O)[C@H](CC(C)C)NC(=O)OCc1ccccc1
Summary of the method: as §1

pinometostat = compound: CC(C)N(C[C@H]1O[C@@H](n2cnc3c(N)ncnc32)[C@H](O)[C@@H]1O)[C@H]1C[C@@H](CCc2nc3cc(C(C)(C)C)ccc3[nH]2)C1 [pinometostat]
Summary of the method: as §1

[14] = compound: CC1=C(C(CC(=O)N1)C2=CC=C(C=C2)C(F)(F)F)C(=O)NC3=C(C=C4C(=C3)C=NN4)F
Summary of the method: as §1

[15] = compound: CC1=C(C2=C(C=C1)C(=O)C3=CC=CC=C3N2CCCN)C
Summary of the method: as §1

UniProt O95359, sequence (O95359 whole entry, looked up): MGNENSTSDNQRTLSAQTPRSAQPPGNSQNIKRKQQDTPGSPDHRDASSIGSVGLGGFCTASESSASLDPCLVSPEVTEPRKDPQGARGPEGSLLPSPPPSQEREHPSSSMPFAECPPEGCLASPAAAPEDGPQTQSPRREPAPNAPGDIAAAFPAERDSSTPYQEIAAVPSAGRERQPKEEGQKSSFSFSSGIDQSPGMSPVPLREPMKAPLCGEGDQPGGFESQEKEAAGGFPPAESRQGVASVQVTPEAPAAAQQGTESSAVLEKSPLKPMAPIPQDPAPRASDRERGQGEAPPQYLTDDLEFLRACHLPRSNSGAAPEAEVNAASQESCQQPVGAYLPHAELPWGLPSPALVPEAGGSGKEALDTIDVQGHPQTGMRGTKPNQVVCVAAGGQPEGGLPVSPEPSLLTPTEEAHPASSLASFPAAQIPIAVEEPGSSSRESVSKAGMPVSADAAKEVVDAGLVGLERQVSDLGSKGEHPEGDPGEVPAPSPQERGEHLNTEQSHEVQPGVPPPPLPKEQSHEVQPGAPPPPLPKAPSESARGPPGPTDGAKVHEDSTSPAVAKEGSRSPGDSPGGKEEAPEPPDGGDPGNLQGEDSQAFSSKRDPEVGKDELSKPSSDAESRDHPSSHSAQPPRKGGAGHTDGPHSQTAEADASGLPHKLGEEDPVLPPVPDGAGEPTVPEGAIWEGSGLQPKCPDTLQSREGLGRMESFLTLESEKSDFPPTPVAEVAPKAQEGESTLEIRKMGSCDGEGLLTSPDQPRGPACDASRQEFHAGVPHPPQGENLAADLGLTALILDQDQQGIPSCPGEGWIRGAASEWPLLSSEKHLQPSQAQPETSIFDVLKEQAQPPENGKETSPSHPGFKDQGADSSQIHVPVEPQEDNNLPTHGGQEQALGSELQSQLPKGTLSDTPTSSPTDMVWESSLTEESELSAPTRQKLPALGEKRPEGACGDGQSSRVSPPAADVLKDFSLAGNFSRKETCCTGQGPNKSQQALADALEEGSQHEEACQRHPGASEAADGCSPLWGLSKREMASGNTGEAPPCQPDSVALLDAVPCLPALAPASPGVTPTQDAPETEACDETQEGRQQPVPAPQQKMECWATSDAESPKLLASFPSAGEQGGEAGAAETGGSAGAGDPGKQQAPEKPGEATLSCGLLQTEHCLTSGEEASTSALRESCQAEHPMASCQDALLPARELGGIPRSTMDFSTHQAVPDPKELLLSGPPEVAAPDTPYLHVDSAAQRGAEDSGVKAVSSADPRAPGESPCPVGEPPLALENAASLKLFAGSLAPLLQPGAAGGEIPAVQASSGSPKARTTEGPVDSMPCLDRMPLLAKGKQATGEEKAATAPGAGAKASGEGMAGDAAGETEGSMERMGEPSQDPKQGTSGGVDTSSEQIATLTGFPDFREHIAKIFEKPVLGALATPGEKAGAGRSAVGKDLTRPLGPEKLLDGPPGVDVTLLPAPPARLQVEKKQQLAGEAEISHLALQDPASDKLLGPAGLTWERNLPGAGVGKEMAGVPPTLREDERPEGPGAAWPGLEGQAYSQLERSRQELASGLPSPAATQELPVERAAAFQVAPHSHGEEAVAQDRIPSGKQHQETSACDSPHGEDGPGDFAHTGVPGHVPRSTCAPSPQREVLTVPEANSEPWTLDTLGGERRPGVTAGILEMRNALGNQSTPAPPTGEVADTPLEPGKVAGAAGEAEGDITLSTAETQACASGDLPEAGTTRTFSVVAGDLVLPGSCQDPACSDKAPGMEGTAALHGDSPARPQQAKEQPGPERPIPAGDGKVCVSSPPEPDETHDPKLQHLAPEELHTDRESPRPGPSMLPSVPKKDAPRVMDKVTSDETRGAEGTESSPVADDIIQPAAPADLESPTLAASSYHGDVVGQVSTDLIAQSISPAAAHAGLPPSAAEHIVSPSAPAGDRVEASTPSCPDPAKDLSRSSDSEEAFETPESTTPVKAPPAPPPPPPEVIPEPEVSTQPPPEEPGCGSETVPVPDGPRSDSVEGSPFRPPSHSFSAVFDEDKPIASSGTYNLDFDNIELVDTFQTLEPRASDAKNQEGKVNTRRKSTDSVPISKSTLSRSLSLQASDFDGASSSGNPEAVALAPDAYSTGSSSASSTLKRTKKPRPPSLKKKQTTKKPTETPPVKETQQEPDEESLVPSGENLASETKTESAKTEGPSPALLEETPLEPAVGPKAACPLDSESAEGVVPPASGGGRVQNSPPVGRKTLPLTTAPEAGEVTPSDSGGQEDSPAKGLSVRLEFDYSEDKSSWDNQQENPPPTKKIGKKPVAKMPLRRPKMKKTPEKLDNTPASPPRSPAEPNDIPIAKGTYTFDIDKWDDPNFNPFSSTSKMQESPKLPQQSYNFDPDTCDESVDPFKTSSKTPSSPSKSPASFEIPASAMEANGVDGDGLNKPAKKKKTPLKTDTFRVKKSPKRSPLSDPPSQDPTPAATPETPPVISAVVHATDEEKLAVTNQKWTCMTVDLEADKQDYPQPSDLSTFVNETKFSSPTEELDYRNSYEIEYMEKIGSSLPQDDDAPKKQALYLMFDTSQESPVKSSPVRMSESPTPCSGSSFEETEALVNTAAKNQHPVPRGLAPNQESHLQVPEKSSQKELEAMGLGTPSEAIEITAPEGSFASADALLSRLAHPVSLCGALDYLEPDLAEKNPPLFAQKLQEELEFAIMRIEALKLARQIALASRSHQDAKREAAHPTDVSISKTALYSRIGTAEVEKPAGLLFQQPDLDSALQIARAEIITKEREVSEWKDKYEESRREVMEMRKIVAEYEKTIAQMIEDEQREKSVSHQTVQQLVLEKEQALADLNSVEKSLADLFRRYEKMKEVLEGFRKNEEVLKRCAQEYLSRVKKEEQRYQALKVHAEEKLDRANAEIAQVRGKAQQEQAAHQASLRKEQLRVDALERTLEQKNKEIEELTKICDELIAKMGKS
UniProt Q9NZ01, sequence (Q9NZ01 whole entry, looked up): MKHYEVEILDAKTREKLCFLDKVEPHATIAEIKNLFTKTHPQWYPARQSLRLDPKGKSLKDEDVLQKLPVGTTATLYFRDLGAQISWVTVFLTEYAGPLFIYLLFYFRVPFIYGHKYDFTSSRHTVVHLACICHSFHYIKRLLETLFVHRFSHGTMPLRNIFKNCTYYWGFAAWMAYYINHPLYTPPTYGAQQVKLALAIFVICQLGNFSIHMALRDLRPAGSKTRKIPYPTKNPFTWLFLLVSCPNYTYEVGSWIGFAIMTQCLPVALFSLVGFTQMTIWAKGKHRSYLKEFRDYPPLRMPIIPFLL
UniProt Q12824, sequence (Q12824 whole entry, looked up): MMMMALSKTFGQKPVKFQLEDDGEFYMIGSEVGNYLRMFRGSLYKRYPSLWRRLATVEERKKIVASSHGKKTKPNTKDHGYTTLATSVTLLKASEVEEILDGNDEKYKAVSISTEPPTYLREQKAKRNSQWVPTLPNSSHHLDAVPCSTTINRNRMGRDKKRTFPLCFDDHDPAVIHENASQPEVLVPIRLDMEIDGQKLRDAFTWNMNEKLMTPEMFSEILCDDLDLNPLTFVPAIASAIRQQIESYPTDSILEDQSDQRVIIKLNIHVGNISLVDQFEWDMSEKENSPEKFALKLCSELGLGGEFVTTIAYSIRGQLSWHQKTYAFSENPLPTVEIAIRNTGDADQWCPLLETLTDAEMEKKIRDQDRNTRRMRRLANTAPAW
UniProt Q9BYN0, sequence (Q9BYN0 whole entry, looked up): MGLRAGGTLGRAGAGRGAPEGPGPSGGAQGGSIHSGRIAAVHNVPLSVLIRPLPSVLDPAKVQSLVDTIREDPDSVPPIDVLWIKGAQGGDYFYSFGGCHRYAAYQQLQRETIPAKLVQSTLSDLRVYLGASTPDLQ
UniProt P36956, sequence (P36956 whole entry, looked up): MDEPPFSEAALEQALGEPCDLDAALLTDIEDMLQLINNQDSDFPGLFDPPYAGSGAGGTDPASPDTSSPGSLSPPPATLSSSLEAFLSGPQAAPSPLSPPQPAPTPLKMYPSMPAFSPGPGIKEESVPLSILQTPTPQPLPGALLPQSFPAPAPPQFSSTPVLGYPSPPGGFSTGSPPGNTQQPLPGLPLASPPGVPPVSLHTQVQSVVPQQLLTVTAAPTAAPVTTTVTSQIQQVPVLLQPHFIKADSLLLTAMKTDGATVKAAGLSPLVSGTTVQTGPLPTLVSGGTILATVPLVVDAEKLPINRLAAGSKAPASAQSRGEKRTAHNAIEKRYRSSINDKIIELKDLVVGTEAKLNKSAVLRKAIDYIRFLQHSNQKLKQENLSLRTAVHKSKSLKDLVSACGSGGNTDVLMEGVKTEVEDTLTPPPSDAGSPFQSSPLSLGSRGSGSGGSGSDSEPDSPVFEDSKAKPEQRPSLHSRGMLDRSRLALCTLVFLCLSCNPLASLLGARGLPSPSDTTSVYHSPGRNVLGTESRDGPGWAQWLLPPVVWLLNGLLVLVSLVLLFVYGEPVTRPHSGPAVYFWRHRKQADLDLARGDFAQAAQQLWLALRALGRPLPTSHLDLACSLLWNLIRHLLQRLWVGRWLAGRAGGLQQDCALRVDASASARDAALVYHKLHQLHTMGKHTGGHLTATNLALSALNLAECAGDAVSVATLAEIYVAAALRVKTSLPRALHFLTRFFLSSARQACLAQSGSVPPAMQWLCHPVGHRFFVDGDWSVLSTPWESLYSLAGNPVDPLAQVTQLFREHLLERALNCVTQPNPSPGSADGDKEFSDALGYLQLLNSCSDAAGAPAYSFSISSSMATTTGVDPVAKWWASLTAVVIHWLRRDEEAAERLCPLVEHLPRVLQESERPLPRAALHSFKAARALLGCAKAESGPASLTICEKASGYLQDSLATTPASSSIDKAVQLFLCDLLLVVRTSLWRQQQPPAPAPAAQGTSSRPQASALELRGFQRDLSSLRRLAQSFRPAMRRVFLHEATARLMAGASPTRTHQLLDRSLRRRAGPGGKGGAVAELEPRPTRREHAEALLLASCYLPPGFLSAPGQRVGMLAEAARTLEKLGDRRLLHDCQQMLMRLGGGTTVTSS
UniProt Q9H4I9, sequence (Q9H4I9 whole entry, looked up): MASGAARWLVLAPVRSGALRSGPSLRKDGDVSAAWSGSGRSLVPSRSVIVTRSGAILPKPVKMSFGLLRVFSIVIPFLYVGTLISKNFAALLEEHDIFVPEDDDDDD

| Target | log2 fold change (erlotinib) | log2 fold change [1] | log2 fold change [2] | log2 fold change [3] | log2 fold change [4] | log2 fold change [5] | log2 fold change [6] | log2 fold change [7] | log2 fold change [8] | log2 fold change [9] | log2 fold change (IRAK-1-4 Inhibitor I) | log2 fold change (ibrutinib) | log2 fold change [10] | log2 fold change (ralimetinib) | log2 fold change [11] | log2 fold change [12] | log2 fold change [13] | log2 fold change (pinometostat) | log2 fold change [14] | log2 fold change [15] |
| --- | --- | --- | --- | --- | --- | --- | --- | --- | --- | --- | --- | --- | --- | --- | --- | --- | --- | --- | --- | --- |
| TECR (UniProt Q9NZ01) | -0.02 | 0.042 | 0.036 | -0.059 | 0.018 | 0.024 | 0.067 | -0.059 | 0.072 | 0.045 | 0.04 | -0.059 | 0 | -0.061 | -0.107 | -0.458 (active) | 0.009 | 0.024 | 0.012 | 0.036 |
| SRRM2 (UniProt Q9UQ35) | 0.067 | 0.095 | -0.136 | 0.07 | -0.123 | 0.014 | -0.044 | -0.073 | -0.061 | -0.128 | -0.074 | -0.015 | -0.326 | 0.063 | 0.01 | -0.258 | 0.002 | 0.005 | -0.005 | -0.181 |
| SYNE2 isoform 2 (UniProt Q8WXH0) | 0.405 | -0.672 (active) | – | -0.301 | 0.084 | -0.027 | -0.007 | 0.001 | -0.045 | 0.029 | 0.046 | -0.037 | 0.059 | 0.01 | – | 0.078 | 0.059 | -0.024 | 0 | 0.044 |
| TAOK2 (UniProt Q9UL54) | -0.043 | – | -0.019 | 0.156 | – | – | 0.029 | – | -0.014 | 0.029 | -0.132 | – | – | 0.09 | -0.041 | 0.083 | 0.001 | 0.031 | -0.044 | 0.127 |
| SREBF1 isoform 4 (UniProt P36956) | 0.034 | – | 0.045 | 0.001 | – | 0.068 | – | – | – | – | 0.008 | 0.025 | – | – | -0.404 | -0.077 | – | -0.088 | – | – |
| SNX2 isoform 2 (UniProt O60749) | – | -0.244 | 0.091 | – | 0.402 | -0.186 | – | -0.033 | – | – | 0.091 | 0.151 | -0.039 | – | -0.377 | – | – | -0.094 | – | – |
| SRCAP (UniProt Q6ZRS2) | 0.039 | – | – | 0.031 | – | 0.117 | -0.191 | – | 0.059 | -0.254 | -0.42 (active) | 0 | – | 0.036 | – | 0.046 | 0.12 | 0.037 | 0.078 | 0.103 |
| SOX5 (UniProt P35711) | 0.009 | 0.006 | – | 0.125 | 0.047 | 0.018 | -0.049 | 0.012 | -0.069 | 0.095 | 0.067 | 0.115 | -0.028 | 0.037 | – | -0.086 | 0.368 | -0.088 | -0.051 | -0.081 |
| SRXN1 (UniProt Q9BYN0) | – | 0.335 | 0.097 | – | 0.036 | 0.031 | 0.004 | -0.017 | -0.021 | 0.048 | -0.291 | -0.013 | 0.12 | -0.134 | -0.201 | – | -0.024 | 0.187 | 0.045 | -0.026 |
| SPIN4 (UniProt Q56A73) | -0.125 | – | – | 0.116 | – | – | – | – | – | – | 0.07 | – | – | – | – | -0.079 | – | 0.051 | – | – |
| TCOF1 isoform 6 (UniProt Q13428) | -0.234 | – | – | 0.074 | – | -0.045 | 0.186 | – | 0.002 | 0.02 | 0.041 | 0.12 | – | 0.225 | – | 0.092 | -0.127 | -0.121 | 0 | -0.155 |
| TACC2 (UniProt O95359) | -0.219 | 0.008 | – | 0.06 | 0.005 | 0.075 | -0.128 | 0.014 | 0.014 | -0.026 | – | -0.058 | 0.054 | 0.108 | – | -0.205 | -0.007 | – | 0.069 | 0.058 |
| TGFBR1 isoform 2 (UniProt P36897) | -0.012 | 0.084 | – | -0.051 | -0.072 | 0.043 | 0.161 | 0.004 | -0.019 | 0.047 | -0.004 | 0.006 | 0.329 (active) | 0.072 | -0.043 | 0.025 | 0.049 | -0.047 | -0.022 | 0.019 |
| SMDT1 (UniProt Q9H4I9) | – | 0.012 | -0.032 | – | 0.044 | 0.067 | – | 0.044 | 0.01 | 0.036 | 0.039 | 0.036 | -0.026 | – | -0.012 | – | – | -0.043 | – | 0.027 |
| SMARCB1 (UniProt Q12824) | – | – | – | – | – | – | – | – | 0.038 | 0.025 | -0.082 | – | – | – | – | – | – | 0.179 | – | -0.031 |
| TM7SF2 (UniProt O76062) | -0.012 | – | – | -0.05 | – | – | -0.151 | – | – | – | – | – | – | -0.106 | – | -0.124 | -0.01 | – | -0.134 | – |
| SUN1 isoform 9 (UniProt O94901) | 0.055 | 0.037 | -0.346 (active) | 0.032 | 0.066 | – | -0.052 | 0.066 | 0.057 | 0.094 | -0.028 | – | -0.114 | 0.067 | 0.115 | -0.149 | 0.042 | 0.128 | 0.127 | -0.05 |
| TENT5C (UniProt Q5VWP2) | -0.117 | – | – | 0.087 | – | 0.023 | -0.104 | – | -0.025 | -0.017 | 0.136 | 0.008 | – | -0.119 | – | 0.18 | 0.03 | -0.028 | -0.018 | -0.014 |

From the supplement of paper PMC10849652
